“And” between values parts separate entries of the source, which are not always exact repeats. Equal entries are not always repeated. Results filed as inconclusive are left out. Some compounds were tested as several samples or in several runs, with calls that do not always agree. The source made the active and inactive calls. Unless noted, the call rests on the fitted dose curve; in most records, active means well fitted curve in the direction sought with a large enough effect; inconclusive means small, poorly fitted or top-dose-only effect, or another doubt; inactive means no such curve, though single readings can be large; an effect the other way counts as inactive or inconclusive.
Assays:
[1] = target: Tumor necrosis factor (Homo sapiens) (UniProt P01375); test: qHTS assay to identify small molecules that stimulate Tumor Necrosis Factor-alpha (TNF-alpha) secretion (AID 651757; active means well fitted curve in the direction sought with a large enough effect in the signal ratio; the % refers to the signal ratio; further: 0% is about no effect)
Chain of Tumor necrosis factor (Homo sapiens) (P01375 whole entry, looked up): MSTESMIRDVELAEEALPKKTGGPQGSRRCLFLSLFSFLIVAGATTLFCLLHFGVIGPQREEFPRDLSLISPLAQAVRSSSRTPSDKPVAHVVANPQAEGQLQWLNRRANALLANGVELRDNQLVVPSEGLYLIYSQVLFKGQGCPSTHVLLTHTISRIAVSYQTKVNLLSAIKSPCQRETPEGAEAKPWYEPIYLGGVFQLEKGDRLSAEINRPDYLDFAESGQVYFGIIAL
In short: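 Secreted TNF-alpha from compound-treated THP-1 cells (17 hrs, 37 C) was quantified with a homogeneous time-resolved fluorescence antibody assay.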

[2] = qHTS assay for environmental chemicals that activate the Aryl hydrocarbon Receptor (AhR) signaling pathway (AID 651777); conditions: 1A2-DRE human hepatoma cells, luciferase, 24 h; activation: stronger effect = higher value; further: nearly all actives have a fitted effect of over 15% in size; further: potency means the concentration at half of the fitted maximal effect; on activation: % of control where 0% means no effect
In short: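 Luminescence read-out: One-Glo added for 30 min at RT after 24 hr compound treatment (37 C, 5% CO2) of human hepatoma cells expressing a DRE/CYP1A2 promoter–luciferase reporter; increased signal indicates AhR activation.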

[3] = target: Peroxisome proliferator-activated receptor alpha (Homo sapiens) (UniProt Q07869); test: qHTS assay for small molecule agonists of the peroxisome proliferator-activated receptor alpha (PPARalpha) signaling pathway (AID 651778); conditions: PathHunter PPARalpha complementation, chemiluminescence, 6 h; stronger effect = higher value; further: % of control where 0% means no effect
Chain of Peroxisome proliferator-activated receptor alpha (Homo sapiens) (Q07869 whole entry, looked up): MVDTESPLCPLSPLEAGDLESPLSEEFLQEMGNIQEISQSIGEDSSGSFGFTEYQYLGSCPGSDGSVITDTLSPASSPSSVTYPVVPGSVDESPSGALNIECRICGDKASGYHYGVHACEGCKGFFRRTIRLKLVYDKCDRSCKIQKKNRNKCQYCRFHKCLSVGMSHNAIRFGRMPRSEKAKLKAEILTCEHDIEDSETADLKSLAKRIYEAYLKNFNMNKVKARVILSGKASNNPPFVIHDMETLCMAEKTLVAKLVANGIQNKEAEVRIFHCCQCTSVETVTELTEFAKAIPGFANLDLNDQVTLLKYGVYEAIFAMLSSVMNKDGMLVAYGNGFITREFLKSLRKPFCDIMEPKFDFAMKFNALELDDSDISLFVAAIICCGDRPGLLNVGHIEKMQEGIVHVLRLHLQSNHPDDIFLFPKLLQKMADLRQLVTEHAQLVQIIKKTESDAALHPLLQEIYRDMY
In short: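 Cells plated at 2,000/well and held overnight at 37 C, 5% CO2, then compound added by pin tool for 6 hr; after PathHunter detection reagent and 60 min at room temperature, chemiluminescence from enzyme complementation was read.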

[4] = target: Nuclear receptor ROR-gamma (Homo sapiens) (UniProt P51449); test: qHTS assay for small molecule antagonists of the retinoid-related orphan receptor gamma (ROR-gamma) signaling pathway (AID 651802); further: nearly all actives have a fitted effect of over 60% in size; further: potency means the concentration at half of the fitted maximal effect
Chain of Nuclear receptor ROR-gamma (Homo sapiens) (P51449 whole entry, looked up): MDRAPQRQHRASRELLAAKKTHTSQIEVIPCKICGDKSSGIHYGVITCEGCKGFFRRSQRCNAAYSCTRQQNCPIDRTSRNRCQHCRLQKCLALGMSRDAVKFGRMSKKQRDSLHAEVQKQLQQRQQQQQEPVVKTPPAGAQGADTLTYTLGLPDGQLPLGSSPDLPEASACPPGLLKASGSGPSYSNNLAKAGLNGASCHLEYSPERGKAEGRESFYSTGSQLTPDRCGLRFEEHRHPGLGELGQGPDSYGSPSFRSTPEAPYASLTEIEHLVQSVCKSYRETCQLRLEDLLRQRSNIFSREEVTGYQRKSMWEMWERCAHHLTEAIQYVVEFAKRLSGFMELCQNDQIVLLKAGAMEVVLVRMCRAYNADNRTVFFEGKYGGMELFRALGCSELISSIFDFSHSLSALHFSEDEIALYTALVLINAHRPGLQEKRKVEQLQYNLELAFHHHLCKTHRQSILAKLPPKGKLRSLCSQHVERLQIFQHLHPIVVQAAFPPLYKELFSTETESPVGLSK
In short: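 Antagonism is scored as a fall in luminescence from a RORE-luciferase reporter in CHO cells expressing ROR under a TET-inducible promoter, measured 16hr after doxycycline induction in the presence of compound.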

[5] = qHTS assay for small molecule agonists of the antioxidant response element (ARE) signaling pathway measured by Nrf2-dependant transcriptional activity (AID 720636; active means well fitted curve in the direction sought with a large enough effect in the repeat runs; an effect the other way counts as inactive or inconclusive;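 further: HepG2 cells with an ARE-driven luciferase reporter; % of control where 0% means no effect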)
In short: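 HepG2 ARE-luc reporter line, 1% dialyzed FBS; 6 hr attachment at 37 C, compound pinned in, 16 hr at 37 C/5% CO2; ONE-Glo, 30 min RT, luminescence read.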

[6] = qHTS assay to identify small molecules that stimulate interleukin-8 (IL-8) secretion (AID 651758; active means well fitted activation curve with a large enough effect in the signal ratio; the % refers to the signal ratio; further: potency means the concentration at half of the fitted maximal effect; on activation: 0% is about no effect)
In short: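 THP-1, 2000 cells/well; cpd 16 h, 37 C; add cryptate + XL665 anti-IL-8 Abs; RT 1-3 h; TR-FRET read.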

[7] = target: Arylsulfatase A (Homo sapiens) (UniProt P15289); test: qHTS screen for enhancers of Arylsulfatase A (ASA1): LOPAC Validation Assay (AID 720538); further: 0% is about no effect
Chain of Arylsulfatase A (Homo sapiens) (P15289 whole entry, looked up): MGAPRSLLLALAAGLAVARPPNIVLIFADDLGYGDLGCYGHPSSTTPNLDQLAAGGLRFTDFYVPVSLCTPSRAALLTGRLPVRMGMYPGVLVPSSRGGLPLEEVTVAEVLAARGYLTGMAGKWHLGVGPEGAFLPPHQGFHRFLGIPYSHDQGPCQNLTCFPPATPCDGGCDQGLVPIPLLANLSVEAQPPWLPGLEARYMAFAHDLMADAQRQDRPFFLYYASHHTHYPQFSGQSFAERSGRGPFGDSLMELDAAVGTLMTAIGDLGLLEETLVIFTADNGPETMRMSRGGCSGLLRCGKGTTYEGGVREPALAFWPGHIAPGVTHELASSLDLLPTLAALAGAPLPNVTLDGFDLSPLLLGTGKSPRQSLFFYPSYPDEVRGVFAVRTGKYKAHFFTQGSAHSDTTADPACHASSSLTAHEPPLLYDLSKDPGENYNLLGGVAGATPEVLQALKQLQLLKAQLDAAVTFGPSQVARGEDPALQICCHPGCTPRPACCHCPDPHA
In short: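 SV40-transformed fibroblasts from an MLD patient (ASA-I179S) were treated with compound for 48 h at 37 C. They were then lysed with 0.5 mM pNCS substrate (final) for 14 h at room temperature and stopped with NaOH; signal read by fluorescence (Ex 525/Em 598 nm), with increase denoting enhanced activity.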

[8] = qHTS for compounds that reverse cellular toxicity of Amyloid beta (A-beta) peptide in yeast: LOPAC Validation Assay (AID 720559);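 further: plate controls were DMSO for no effect and equimolar ferric chloride plus clioquinol rescue for full effect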
In short: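 Yeast expressing toxic A-beta grown with pinned compounds at 30 C for 48 hr. Growth measured as absorbance at 600 nm; data normalized to DMSO and to an equimolar FeCl3/clioquinol mixture as positive control.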

[9] = qHTS for Activators of Parkin Expression: LOPAC Validation Assay (NLuc Reporter) (AID 720572;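 further: 0% = DMSO and 100% = positive control compound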)
In short: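 Neuronal line stably carrying a FLuc/NLuc coincidence reporter under the Parkin promoter, seeded 24 h, then dosed in 7-point series for 24 h at 37 C. NLuc luminescence read after FLuc; normalized to DMSO and positive control (100%).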

[10] = qHTS for Activators of Parkin Expression: LOPAC Validation Assay (FLuc Reporter) (AID 720573;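 further: 0% = DMSO and 100% = positive control compounds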)
In short: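 Neuronal cell line stably expressing FLuc/NLuc coincidence reporter under the Parkin promoter, 1,500 cells/well, dosed 24 h after seeding in 7-point series for 24 h at 37 C. FLuc luminescence read; normalized to DMSO and positive control (100%).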

O=C1CCO1
inactive: outcome [1] | activation [2] 1.44% | max response [3] -1.17% | Potency [4] | Potency [5]

O=C1C2CC=CCC2C(=O)N1SC(Cl)(Cl)Cl (centres undefined)
inactive: outcome [1] | activation [2] -4.61% and -3.77% and 2.69% | max response [3] -6.31% and -2.76% and -2.09% | Potency [5]

ClCC1CO1 (centres undefined)
inactive: outcome [1] | Potency [6] | activation [2] -0.99% | max response [3] -4.69% | Potency [4] | Potency [5]

CC(C)(C)c1cc(O)ccc1O
active: Potency [4] 16.8 µM and 29.8 µM
inactive: outcome [1] | activation [2] 12.6% and 10.4% | max response [3] -2.46% and -4.08% and -1.53%
inactive and 66.8 µM (active): Potency [6]

CCOP(=O)(OCC)O/C(=C/Cl)c1ccc(Cl)cc1Cl
inactive: activation [2] 3.76% | max response [3] -3.2% and -2.2% | Potency [5]
active: Potency [2] 50.1 µM

O=CC=O
inactive: outcome [1] | activation [2] -1.42% | max response [3] -5.03% | Potency [4] | Potency [5]

CC(C)CCON=O
inactive: outcome [1] | Potency [6] | activation [2] -0.695% | max response [3] -0.247% | Potency [4] | Potency [5]

C[C@H]1CCC[C@H](O)CCCCCc2cc(O)cc(O)c2C(=O)O1
inactive: outcome [1] | activation [2] -1.64% | max response [3] -2.71% | Potency [5]
active: Potency [4] 42.2 µM

C=CCN=C=S
inactive: outcome [1] | Potency [6] | activation [2] 0.264% | max response [3] -1.57% | Potency [4] | Potency [5]

O=C/C=C/c1ccccc1
inactive: outcome [1] | activation [2] 2.17% and 1.64% | max response [3] 0.173% and 5.71% | Potency [4]

ClC(Cl)(Cl)Cl
inactive: outcome [1] | Potency [6] | activation [2] -0.636% and 0.214% | max response [3] -1.24% and -4.01% | Potency [4] | Potency [5]

CCOC(=O)c1ccccc1C(=O)OCC
inactive: outcome [1] | Potency [6] | max response [3] 0.572% and -3.94% and -0.67% | Potency [4] | Potency [5]

CCCCCl
inactive: outcome [1] | activation [2] -0.771% | max response [3] -3.81% | Potency [4] | Potency [5]

COC1=CC(=O)O[C@@H](/C=C/c2ccccc2)C1
inactive: outcome [1] | activation [2] 1.75% | max response [3] -0.906% | Potency [4] | Potency [5]

COc1ccc2c(c1OC)C(=O)OC2C1c2cc3c(cc2CCN1C)OCO3 (centres undefined)
inactive: outcome [1] | Potency [6] | activation [2] 0.0911% | max response [3] -0.464% | Potency [4] | Potency [5]

COCC(C)N(C(=O)CCl)c1c(C)csc1C (centres undefined)
inactive: activation [2] -1.87% | max response [3] -3.83%

ClC=C(Cl)Cl
inactive: outcome [1] | activation [2] 3.37% and -2.62% | max response [3] -8.59% and -1.74% | Potency [4] | Potency [5]

Oc1cc(Cl)c(Cl)cc1Cl
active: Potency [4] 23.7 µM
inactive: activation [2] 3.21% and 2.24% | max response [3] -3.77% and 0.0897% | Potency [5]

C#CCN1CC(=O)N(COC(=O)C2C(C=C(C)C)C2(C)C)C1=O (centres undefined)
inactive: activation [2] 3.63% | max response [3] 0.547%

NNC(N)=O
inactive: outcome [1] | activation [2] 0.598% | max response [3] -2.31% | Potency [4] | Potency [7] | outcome [8] | Potency [9] | outcome [10] | Potency [5]

S=C=S
inactive: outcome [1] | Potency [6] | activation [2] 0.646% | max response [3] -4.15% | Potency [4] | Potency [5]

C[C@H]1CC[C@@H]2[C@@H](C)[C@H]3[C@H](C[C@H]4[C@@H]5CC=C6CC(O[C@@H]7O[C@H](CO)[C@H](O)[C@H](O[C@@H]8O[C@H](CO)[C@@H](O)[C@H](O)[C@H]8O)[C@H]7O[C@H]7O[C@@H](C)[C@H](O)[C@@H](O)[C@H]7O)CC[C@]6(C)[C@H]5CC[C@]34C)N2C1 (some centres undefined)
inactive: outcome [1] | activation [2] -8.71% | max response [3] -0.952% | Potency [5]
active: Potency [4] 13.3 µM

O=Cc1ccco1
inactive: outcome [1] | activation [2] -0.549% | max response [3] -1.43% | Potency [5]

[O]=[Cd]
inactive: outcome [1] | activation [2] 0.231% | max response [3] -1.92% | Potency [4] | Potency [5]

O=C(O)C(Cl)(Cl)Cl
inactive: outcome [1] | Potency [6] | max response [3] 3.26% and -0.682% | Potency [4] | Potency [5]

C[C@]12CCC(=O)C[C@@H]1CC[C@@H]1[C@@H]2CC[C@]2(C)[C@@H](O)CC[C@@H]12
inactive: outcome [1] | activation [2] -0.925% and -0.613% | max response [3] -1.24% and 0.0043% | Potency [5]
active: Potency [4] 26.6 µM

From PubChem BioAssay (NCATS)
